Measurements as given in PubChem BioAssay AID2275 (Broad Institute, 2010).
Among all 30,000 compounds or so, about 190 (0.63%) were called active. This is one part of a sample in which actives are shown more often than they occur. Unmarked numbers belong to inactive results. Rule as the data show it: active = viability loss activity score above about 50%; inconclusive = no clear call, values can overlap the other calls; inactive = below about 35%.

Test: cytotoxicity in HRASV12-transformed BJ fibroblasts – cell-based, luminescence, CellTiterGlo ATP, primary screen (AID 2275);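 also: higher score means fewer live cells and less ATP luminescence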
Conditions: BJeLR fibroblasts viability, 48 h, active compounds read high, concentration not given here; HRASV12, hTERT and SV40 LT/ST transformed unless noted

Structure (SMILES)	viability loss activity score
CC(=O)Nc1nc(C)c(Oc2ccccc2)c(OC(=O)N(C)C)n1	-1.11%
Fc1cccc(NC2=NCCS2)c1	7.57%
COC1=C[C@@H]2[C@@H]3Cc4ccc(OC)c(O)c4[C@]2(CCN3C)CC1=O	1.23% [setting not given]
CC1N=C(c2ccccc2)c2ccccc2N(CCCOc2ccc(F)cc2)C1=O (stereo not given)	-3.72%
C[C@H]1CCC/C=C/C2C[C@H](O)C[C@H]2[C@H](O)/C=C\C(=O)O1 (stereo not given in full)	74.4% (active)
CCN(CC)C(=O)c1ccc(N(Cc2ccccc2Cl)S(C)(=O)=O)cc1	5.52%
C[C@H]1O[C@@H](O[C@H]2CC[C@]3(CO)C4CC[C@]5(C)[C@@H](C6=CC(=O)OC6)CC[C@]5(O)[C@@H]4CC[C@H]3C2)[C@H](O)[C@H](O)[C@@H]1O[C@@H]1O[C@H](CO)[C@@H](O)[C@H](O)[C@H]1O (stereo not given in full)	109% (active)
CCCCCCCCCCCCCC(=O)O[C@@H]1[C@@H](C)[C@@]2(O)[C@@H](C=C(CO)C[C@]3(O)C(=O)C(C)=C[C@@H]23)[C@@H]2C(C)(C)[C@]12OC(C)=O	4.17%
CCOC(=O)[C@@H]1[C@@H]2NC(=O)N[C@@]1(C)Oc1ccccc12	-1.85% [setting not given]
c1ccc2c(c1)[I+]c1ccccc1-2	73.2% (active)
CNC(=O)N(C)c1nnc(C(C)(C)C)s1	-2.35% [setting not given]
Fc1ccc(CNC2=NCCS2)cc1	2.3%
CC(C)c1ccc2c(c1O)CC[C@H]1C3=C(CC[C@]21C)C(=O)OC3	4.52%
CN[C@@H]1C[C@H]2O[C@@](C)([C@@H]1OC)n1c3ccccc3c3c4c(c5c6ccccc6n2c5c31)C(=O)NC4	127% (active)
CN1CC=C(c2noc(CCC(=O)Nc3ccc(F)cc3F)n2)CC1	2.02%
O=C(O)C1C2CCC(O2)C1C(=O)N1CCN(C/C=C/c2ccccc2)CC1 (stereo not given)	8.76%
CN1C2C=C(N(C(=O)c3ccc(Cl)cc3)c3ccccc3)CC1CC2 (stereo not given)	0.717%
Cc1ccc(CSc2nnc(OC(=O)N(C)C)n2-c2cccc(Cl)c2)cc1	5.26%
CC(C)[C@@]1(NC(=O)[C@@H]2CC3c4cccc5[nH]cc(c45)C[C@H]3N(C)C2)O[C@@]2(O)[C@@H]3CCCN3C(=O)[C@H](Cc3ccccc3)N2C1=O (stereo not given in full)	-5.08%
CC(C)(c1ccccc1)c1ccc(O)cc1	0.81%
